Measurements taken from PubChem BioAssay (NCI).
Compounds without any hit were thinned out: in the full panel of roughly 79,000, 15% have a hit. No stated cut-off is given here; in the data, active means growth inhibition above about 70%; inactive means the rest.

Tests used:
[1] = NCI Yeast Anticancer Drug Screen. Data for the rad50 strain (AID 155);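 further: 0% = growth of vehicle-only cultures of the same strain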; settings: S. cerevisiae rad50 strain growth inhibition; at 50.0 µM; stronger effect = higher value
Summary of the method: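 Inhibition values express reduced yeast growth in compound-treated cultures relative to vehicle-treated controls.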

[2] = NCI Yeast Anticancer Drug Screen. Data for the mec2-1 strain (AID 157); settings: S. cerevisiae mec2-1 strain, at 50.0 µM, stronger effect = higher value
Summary of the method: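 Cells of the genetically defined mec2-1 yeast strain are incubated with test compound. Inhibition of growth is calculated against vehicle-treated controls.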

[3] = NCI Yeast Anticancer Drug Screen. Data for the sgs1 mgt1 strain (AID 161);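 further: 0% = growth of cultures given vehicle only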; settings: S. cerevisiae sgs1 mgt1 strain, at 50.0 µM, stronger effect = higher value
Summary of the method: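 Test agents were incubated with a DNA-repair-mutant yeast strain. Growth was then read and compared against vehicle-treated controls.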

[4] = NCI Yeast Anticancer Drug Screen. Data for the cln2 rad14 strain (AID 165);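 further: 0% = growth equal to vehicle treated cultures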; settings: S. cerevisiae cln2 rad14 strain, at 50.0 µM, stronger effect = higher value
Summary of the method: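 The screen exposed genetically defined yeast (cln2 rad14) to test compounds and scored growth inhibition relative to vehicle-treated controls.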

[5] = NCI Yeast Anticancer Drug Screen. Data for the bub3 strain (AID 167); settings: S. cerevisiae bub3 mutant strain, at 50.0 µM, stronger effect = higher value
Summary of the method: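 Steps: expose the mutant yeast strain to compound; grow alongside vehicle-treated cultures; measure growth; express inhibition against the vehicle cultures.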

[6] = NCI Yeast Anticancer Drug Screen. Data for the mlh1 rad18 strain (AID 175); settings: S. cerevisiae mlh1 rad18 strain growth inhibition; at 50.0 µM; stronger effect = higher value
Summary of the method: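 Compound-treated yeast growth, normalised to vehicle controls. Strain bears defined DNA repair mutations.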

Measured: growth inhibition

O=S(=O)(CCc1ccccc1)c1nc2ccccc2s1
inactive: [1] -1.5% | [2] -1.85% | [3] -2.8% | [4] -11.9% | [5] -37.5% | [6] -11.5%

CCCCc1c2c(nc3c1CCCC3O)CCCC2 (stereo unspecified)
inactive: [1] -40.4% | [2] -63% | [3] -13.9% | [4] 13.2% | [5] -8.1% | [6] -23.9%

CC(C)C(=O)c1ccccc1Cl
inactive: [1] 2.85% | [2] -7.05% | [3] -2.45% | [4] -0.35% | [5] 2.7% | [6] -8%

CCCCC/C(C)=C\C(=O)O
inactive: [1] 8.95% | [2] 9.4% | [3] 7.25% | [4] -14.2% | [5] -2.4% | [6] 5.35%

O=C(NCCNCCO)N/N=C/c1ccc([N+](=O)[O-])cc1
inactive: [1] -8.75% | [2] -7.35% | [3] -1.4% | [4] 36.6% | [5] 0.3% | [6] -3.65%

CC(=O)C1COC(O)C1C (stereo unspecified)
inactive: [1] -5.45% | [2] -21.9% | [3] -15.2% | [4] 13.4% | [5] -24.6% | [6] 2.05%

CC(C)CNC(=O)C(=O)NCC(C)C
inactive: [1] -4.65% | [2] -9.7% | [3] -1.6% | [4] -41.5% | [5] -21.4% | [6] -2.4%

O=C(Nc1ccc([N+](=O)[O-])cc1Cl)OCCc1ccccn1
inactive: [1] 3.25% | [2] 26.9% | [3] 23.6% | [4] -10.6% | [5] 52% | [6] 20.5%

CC(C)(C)OC(=O)[N+](=N)C(=O)C1CCC(=O)N1C(=O)OCc1ccccc1 (stereo unspecified)
inactive: [1] -27.7% | [2] -33.6% | [3] -23.4% | [4] -11.4% | [5] -1.9% | [6] -20%

Nc1ccc(O)c(N)c1
inactive: [1] 35.1% | [2] 23.5% | [3] 26.6% | [4] 13.9% | [5] -8% | [6] 31.4%

O=c1oc2ccccc2c2c1Sc1ccccc1N2
inactive: [1] -0.95% | [2] -22% | [3] 17% | [4] 12.8% | [5] 2.05% | [6] -9.1%

CCNC(=O)C1C2C=CC(C2)C1C(=O)NCC (stereo unspecified)
inactive: [1] 2.9% | [2] -9.6% | [3] -9.15% | [4] -46% | [5] -5.3% | [6] 0.05%

CCOC(=O)c1[nH]c(C(=O)O)c(C(=O)OCC)c1C
inactive: [1] 7.3% | [2] 3.7% | [3] 4.85% | [4] -12.8% | [5] -5.3% | [6] -10.1%

CC(=O)O[C@]12CCCCCC1C1(O)C(O)CCCC[C@H]12 (stereo partly specified)
inactive: [1] 10.2% | [2] -23.6% | [3] -21.2% | [4] 4.45% | [5] -10.3% | [6] -16.4%

COC(=O)CCC(=O)Nc1cc(Cl)ccc1Cl
inactive: [1] -2.35% | [2] -16.1% | [3] -0.35% | [4] 6.45% | [5] -4.15% | [6] 6.3%

COc1cc(Br)c(CC2c3cc(OC)c(OC)cc3CCN2C)cc1OC (stereo unspecified)
inactive: [1] -17% | [2] -25.4% | [3] -9.75% | [4] 3.2% | [5] -7.95% | [6] -13.4%

N#CCCSC(=S)C(C#N)C(=N)c1ccccc1 (stereo unspecified)
inactive: [1] 13.2% | [2] 2.25% | [3] 14.2% | [4] 1.5% | [5] -18.9% | [6] 10.3%

O=CCCC1CCCCC1
inactive: [1] 4.75% | [2] 1.5% | [3] -4.55% | [4] -17.4% | [5] 13.1% | [6] -5.7%

CC(=O)OC1c2ccccc2C(=O)C1(OC(C)=O)c1ccccc1 (stereo unspecified)
inactive: [1] 0.7% | [2] 11.3% | [3] 12.7% | [4] 25.3% | [5] -10.9% | [6] 43.9%

Nc1ccc(S(=O)(=O)CC(=O)N2CCOCC2)cc1
inactive: [1] 6.2% | [2] -10.8% | [3] 8.3% | [4] 17.9% | [5] 4.95% | [6] 22.5%

CC(C)C(=O)/C=C/c1ccc(Br)cc1
inactive: [1] 29.9% | [2] -4.95% | [3] 1% | [4] 2.6% | [5] -14.8% | [6] 24.9%
